Experimental data taken from PubChem BioAssay AID686978 (National Center for Advancing Translational Sciences (NCATS), 2013).
Among all 420,000 compounds or so, about 64,000 (15%) were called active. Another 27% or so got no clear call; they are omitted. Calls come from the whole dose curve; as a rule, active = well fitted inhibition curve with a large enough effect; inconclusive = small, poorly fitted or top-dose-only effect; inactive = flat fitted curve, though single readings scatter. The list is a sample of the results. A call without a number means that no potency is given here.

Test: qHTS for Inhibitors of human tyrosyl-DNA phosphodiesterase 1 (TDP1): qHTS in cells in absence of CPT; note: nearly all actives have a fitted effect of over 55% in size
Details: DT40 Tdp1-/- hTDP1 cells, no CPT, ATP luminescence, 48 h; activity change, negative = growth inhibition: at 46.2 µM (top of the series)
How it was run: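 Chicken DT40 Tdp1-/- cells stably complemented with human TDP1 were seeded at 400 cells/well with DMSO in place of 20 nM camptothecin. After compound pinning, cells grew at least 48 hr at 37 °C; viability read by CellTiter-Glo luminescence.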
Potency is the fitted concentration of half-maximal effect.

Row | SMILES | Potency
1 | COCCCNc1ccn2nc(-c3ccc(CC(C)C)cc3)cc2n1 | inactive
2 | CN(c1cccc(NC(=O)Nc2ccc(Cl)cc2)c1)S(C)(=O)=O | 25.9 µM (active)
3 | COc1cccc(NC(=O)N2C3CCCC2CC(NC(C)=O)C3)c1 (configuration not stated) | inactive
4 | Cc1ccc(C2=C/C(=C\c3cccnc3)C(=O)O2)cc1 | inactive
5 | CC(=O)c1cc(C#N)c(N2CC(C)OC(C)C2)nc1C (configuration not stated) | inactive
6 | CCCCNC(=O)OC1CC2CC1[C@H]1CCCCN1C2=O (some centres not stated) | inactive
7 | Cn1c(CCc2ccccc2)nnc1SCC(N)=O | inactive
8 | CCOC(=O)c1sc(NC(=O)C(CC)Sc2nccn2C)nc1C (configuration not stated) | inactive
9 | Cc1nn2c(=O)cc(COC(=O)c3ccc(NC(=O)C(C)(C)C)cc3)nc2s1 | 18.4 µM (active)
10 | COc1ccc2[nH]c(C(=O)Nc3ccccc3Cl)cc2c1 | inactive
11 | CCN1C(=O)/C(=C\N2CCOCC2)SC1=S | inactive
12 | Cc1ccccc1CSc1nc(-c2ccccc2)nc2c1Cc1c(CO)cnc(C)c1O2 | inactive
13 | COc1ccc(CCNC(=O)CCCn2c(=O)c3ccccc3n(Cc3ccc(F)cc3Cl)c2=O)cc1OC | inactive
14 | Clc1ccc(-c2csc(-c3ccncc3)n2)cc1 | inactive
15 | O=Cc1c(NCCCN2CCCC2=O)c2ccccc2[nH]c1=O | inactive
16 | Cc1cc(=O)[nH]c(=S)[nH]1 | inactive
17 | O=c1c2[nH]c3ccc(Cl)cc3c2ncn1Cc1ccccn1 | inactive
18 | CCOC(=O)c1cnc(-n2nc(C)cc2C)nc1-n1nc(C)cc1C | inactive
19 | O=C(CCC(=O)c1cccs1)NCc1ccccc1 | inactive
20 | O=C(CC[C@H]1O[C@@H](n2ccc(=O)[nH]c2=O)[C@H](O)[C@@H]1O)N[C@H](Cc1ccccc1)C(=O)NCc1ccco1 | inactive
21 | COc1cc2c(cc1OC)/C(=C/C(=O)c1ccc(NC(C)=O)cc1)NCC2 | inactive
22 | Cc1cccc(-n2c(C)cc(/C=N\NC(=O)c3cccs3)c2C)c1 | 16.4 µM (active)
23 | COc1ccc(C(=O)NCC(c2ccco2)N2CCc3ccccc32)cc1OC (configuration not stated) | 16.4 µM (active)

Row | SMILES | Potency
24 | C=CCOC(=O)C1=C(C)NC(C)=C(C(=O)OCC=C)C1c1cccs1 | 18.4 µM (active)
25 | Cc1ccc(N=Cc2c(O)cc(C)oc2=O)c(C)c1 | inactive
26 | CC(C)CCn1c(=O)c2c(nc3n2CCCN3Cc2ccccc2)n(C)c1=O | 20.6 µM (active)
27 | O=C(Nc1ccccc1F)c1ccc2c(c1)OCO2 | inactive
28 | COc1ccc(S(=O)(=O)N2CCN(C)CC2)c(C)c1 | inactive
29 | CCCC(=O)n1nc(NCc2ccc(OC)cc2)nc1NCc1ccc(OC)cc1 | inactive
30 | Nc1nnc(SCC(=O)NC2CCCc3ccccc32)s1 (configuration not stated) | inactive
31 | CC(=O)Nc1cc(-c2ccccc2F)cn2c(-c3cccc(C(F)(F)F)c3)cnc12 | 0.326 µM (active)
32 | COc1cc2c(C(=O)O)c(C)n(C)c2c2ccccc12 | inactive
33 | Cn1cnc([N+](=O)[O-])c1Nc1ccccc1O | inactive
34 | COc1ccc(C(C)=O)cc1COc1ccc(Cl)c(C)c1 | 9.2 µM (active)
35 | O=S(=O)(/N=C(/Nc1ccccn1)c1ccccc1)c1ccc(Cl)cc1 | inactive
36 | O=C(Nc1ccnn1C1CCN(Cc2cccc(OCCO)c2)CC1)C1CCCC1 | inactive
37 | CN1C(C)(C)CC(NC(=O)CCC(=O)NC2CC(C)(C)N(C)C(C)(C)C2)CC1(C)C | inactive
38 | COCc1cc(C)nc(SCC(=O)Nc2cccc(C)c2)c1C#N | inactive
39 | COc1ccc(C(=O)NCc2cn3ccccc3n2)cc1 | inactive
40 | Cc1c(/C=N/N2C(=O)C3C4C=CC(C4)C3C2=O)c2ccccc2n1C (configuration not stated) | inactive
41 | Cc1nnc(SCC(=O)NC(=O)NC2CCCC2)n1N | inactive
42 | CCOc1ccc(CN(Cc2ccco2)C(c2cccs2)c2nnnn2C(C)(C)C)cc1 (configuration not stated) | 16.4 µM (active)
43 | Cc1ccc2nc(CN3CCN(S(=O)(=O)c4ccc(C)c(C)c4)CC3)oc2c1 | inactive
44 | CCc1ccccc1NC(=O)c1ccc(F)c(S(=O)(=O)NC2CCCCCC2)c1 | inactive
45 | CC(Oc1ccc2ccccc2c1)C(=O)NNC(=S)NC(=O)c1ccco1 (configuration not stated) | 16.4 µM (active)
46 | COC(=O)Cc1ccc(NC(=S)NCc2ccco2)cc1 | inactive

Row | SMILES | Potency
47 | CC(=O)Nc1ccc(NC(=O)CN2C(=O)COc3ccc(S(=O)(=O)N4CCCCC4)cc32)cc1 | inactive
48 | Cc1n[nH]c(C)c1S(=O)(=O)N1CCCC(C(=O)NCC2COc3ccccc3O2)C1 (configuration not stated) | inactive
49 | CN(C)c1nc2n(c(=O)n1)CCO2 | inactive
50 | CCNC(=O)C1(C)CCN(Cc2ccc(C(=O)OCC)o2)C1 (configuration not stated) | inactive
51 | Cc1ccc(SCC(=O)c2sc(-c3ccccc3)nc2C)cc1 | inactive
52 | CN(C)c1ccc(N/C=C/C(=O)C(F)(F)F)cc1 | inactive
53 | COc1cc(CNCCSc2nnnn2C)ccc1OCc1ccc(Cl)cc1Cl | 23.1 µM (active)
54 | Cn1c(S(=O)(=O)O)nc2ccccc21 | inactive
55 | NC(=O)c1ccccc1N=Cc1ccc2ccccc2c1 | 16.4 µM (active)
56 | c1n[nH]c(NCc2ccc3c(c2)OCO3)n1 | inactive
57 | CCCCC12CN3CC(C)(CN(C1)C3c1ccc(O)c(OC)c1)C2=O (configuration not stated) | inactive
58 | NS(=O)(=O)c1ccc(CCNC(=O)NC2CCCCC2)cc1 | inactive
59 | CCN1CCN(C(=O)N[C@@H](C(=O)N[C@@H]2C(=O)N3C(C(=O)O)=C(CSc4nnnn4C)CS[C@H]23)c2ccc(O)cc2)C(=O)C1=O | inactive
60 | COc1cccc(C2/C(=C(/O)c3ccc(F)cc3)C(=O)C(=O)N2CCN(C)C)c1 (configuration not stated) | inactive
61 | Cc1cccc(NC(=O)c2sc3nc4c(c(-c5ccco5)c3c2N)CCC4)c1 | 25.9 µM (active)
62 | Cc1c(Cl)c([N+](=O)[O-])nn1CC(=O)NCCCN1CCOCC1 | inactive
63 | CCCC(NS(=O)(=O)c1ccc(OC)cc1)C(=O)O (configuration not stated) | inactive
64 | CC(=O)c1cnc(SCC(=O)O)nc1C | inactive
65 | CC(=O)N[C@H]1[C@H]([C@H](O)[C@H](O)CO)OC(C(=O)O)=C[C@@H]1O | inactive
66 | CCCCCCCCCCOC(=O)Cn1c(COc2ccc(C)cc2)[n+](C)c2ccccc21 | 3.26 µM (active)
67 | CCOC(=O)C1CCN(C(=O)CN2C(=O)c3cccnc3Oc3ccc(C)cc32)CC1 | inactive
